The text below walks through data of PubChem BioAssay (Tox21).

Values without a mark were called inactive. Entries that show only a call come without a potency. Activity calls are given as the source filed them. Calls follow the shape of the full dose curve.
Potency is read from the fitted curve at half-maximal effect.

This experiment is described as follows: qHTS assay to identify small molecule agonists of the sonic hedgehog signaling (Shh) pathway (AID 1259368). Also: nearly all actives have a fitted effect of over 15% in size.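 As to activity change: NIH/3T3-derived 3T3Gli1-Luc cells carrying a stable Gli1-driven firefly luciferase reporter.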 The settings on record: NIH/3T3 Gli1-Luc reporter, luciferase, 24 h; series mostly up to 92.4 µM. The text has this:
National Center for Advancing Translational Sciences [NCATS]
NIH Chemical Genomics Center [NCGC]
U.S. Environmental Protection Agency [EPA]
National Institutes of Environmental Health Sciences [NIEHS]
National Toxicology Program [NTP]
The sonic hedgehog (Shh) pathway is essential for normal embryonic development. Dysregulation of the Shh pathway can cause severe developmental defects in organs. Therefore chemicals that interfere with the pathway are potential developmental toxicants. A cell line designated 3T3Gli1-Luc (DMB/OARSA/CFSAN/FDA, Laurel, MD), a NIH/3T3 derived clone containing stably integrated Gli1-Luc reporter is used to detect chemical interference of the Shh pathway, by changes in the expression of the firefly Luc gene under the control of the Gli1 transcriptional response element. This cell line was used to screen Tox21 libraries for identifying and prioritizing the potential developmental toxicants that interfere Shh pathway.
3T3 Gli1-Luc cells were dispensed at 2,000 per well in 5uL of culture medium into white solid bottom 1536-well plates (Greiner Bio-One, Monroe, NC) using a Multidrop Combi (Thermo Scientific, Waltham, MA) dispenser. The assay plates were incubated at 37 C and 5% CO2 for 4hr, and then 23nL of compounds dissolved in DMSO and positive control were transferred using a Pintool station (Wako, San Diego, CA). The assay plates were incubated at 37C and 5% CO2 for 24hr. For luciferase read, 4uL of Amplite Luciferase reporter gene assay reagent (AAT Bioquest, Inc. Sunnyvale, CA) was added to each well of the assay plates using Flying Reagent Dispenser (FRD, Aurora Discovery, San Diego, CA) and incubated at room temperature for 30min. The luminescence signal was measured using a ViewLux plate reader (Perkin Elmer, Shelton, CT).
A general note: qHTS replaces the single test concentration by a dilution series.
Consider `C[C@H](CCC(=O)O)[C@H]1CC[C@H]2[C@@H]3CC[C@@H]4C[C@H](O)CC[C@]4(C)[C@H]3CC[C@]12C`, for which the Potency entry is “inactive”.

For `[Cl][Bi]([Cl])([c]1ccccc1)([c]1ccccc1)[c]1ccccc1`, the Potency result was “inactive”.

As for `CC(C)CCCCCCCCCCCCCCC(=O)O`, the Potency entry was “inactive”.

For `C[n+]1cc2c3c(ccc2c2ccc4cc5c(cc4c21)OCO5)OCO3`, the activity change was -5.86% [at 18.9 µM, stronger effect = higher value].

Consider `C=CC(=O)OCCn1c(=O)n(CCOC(=O)C=C)c(=O)n(CCOC(=O)C=C)c1=O`, for which the Potency entry was “inactive”.

For the compound `NNc1nc(-c2ccccc2)cs1`, the Potency entry is “inactive”.

As to `CO[Si](CCCNc1ccccc1)(OC)OC`, the Potency result was “inactive”.

Regarding `CCOC(=O)O[C@]1(C(=O)OCCl)CC[C@H]2[C@@H]3CCC4=CC(=O)C=C[C@]4(C)[C@H]3[C@@H](O)C[C@@]21C`, the Potency entry is “inactive”.

Consider `O=c1c(-c2ccccc2)c1-c1ccccc1`, for which the Potency result is “inactive”.

Turning to `CC(NN)c1ccccc1` (stereo not given), the activity change was 1.23% [at 18.9 µM, stronger effect = higher value].

As for `CCCCCCCC/C=C\CCCCCCCCOCCO`, the Potency entry is “inactive”.

For `CC[C@@]1(O)C(=O)OCc2c1cc1n(c2=O)Cc2c-1nc1ccccc1c2/C=N/OC(C)(C)C`, the Potency entry is “inactive”.

Consider `CCCCc1oc2ccc(NS(C)(=O)=O)cc2c1C(=O)c1ccc(OCCCN(CCCC)CCCC)cc1`, for which the Potency entry was “inactive”.

Take `CCCCN(CCCC)c1ccc(C(=O)c2ccccc2C(=O)O)c(O)c1`: the Potency result was “inactive”.

For `CCC1=C[C@@H]2CN(C1)Cc1c([nH]c3ccccc13)[C@@](C(=O)OC)(c1cc3c(cc1OC)N(C)[C@H]1[C@@](O)(C(=O)OC)[C@H](OC(C)=O)[C@]4(CC)C=CCN5CC[C@]31[C@@H]54)C2`, the Potency entry is “inactive”.

As to `CCOC(=O)O[C@H](C)OC(=O)c1ccc2c(c1)cc(C(=O)NC1CCN(C(C)C)CC1)n2Cc1cc(-c2ccc(Cl)s2)on1`, the Potency entry was “inactive”.

For the compound `ON=C1CCCC1`, the Potency result is “inactive”.

Consider `C=CC(=O)OCC(CO)(COCC(COC(=O)C=C)(COC(=O)C=C)COC(=O)C=C)COC(=O)C=C`, for which the Potency was 957 nM (active).

Turning to `NC(=O)N1C(=O)C(C(=O)c2cc(Cl)cs2)c2cc(F)c(Cl)cc21` (stereo not given), the Potency result is “inactive”.

Consider `O=C(Nc1cccc(C(F)(F)F)c1)c1cc(Br)cc(Br)c1O`, for which the Potency result was “inactive”.

Turning to `CCCC(=O)OC[C@@H](OC(=O)CCC)[C@@H](OC(=O)CCC)[C@H](Cn1c2nc(=O)[nH]c(=O)c-2nc2cc(C)c(C)cc21)OC(=O)CCC`, the Potency result was “inactive”.

Take `CCc1cc(SCc2sc(-c3ccc(C(F)(F)F)cc3)nc2CN2CCN(c3ccc(OC)cc3)CC2)ccc1OCC(=O)O`: the Potency result is “inactive”.

As for `O=c1cc(-c2ccc(O)cc2)oc2cc(O)cc(O)c12`, the Potency entry was “inactive”.

With `COC(=O)C1=C(C)NC(C)=C(C(=O)OCCc2ccc(N3CCN(C(c4ccccc4)c4ccccc4)CC3)cc2)C1c1cccc([N+](=O)[O-])c1` (stereo not given), the Potency entry was “inactive”.

For the compound `Fc1ccc([C@@H]2CCNC[C@H]2COc2ccc3c(c2)OCO3)cc1`, the Potency entry was “inactive”.

As to `Nc1ccc2c3c(cccc13)-c1ccccc1-2`, the Potency result is “inactive”.

As for `[Cl][Au]([Cl])[Cl]`, the Potency entry was “inactive”.

As for `O=C(c1ccc(F)cc1)C1CCN(CCn2c(=O)[nH]c3ccccc3c2=O)CC1`, the Potency result is “inactive”.

`C/C(=C(/OCCOc1ccc(Cl)cc1)c1ccc(Cl)cc1Cl)n1ccnc1`: the Potency entry is “inactive”.

As to `Cc1cc(C2CCCCC2)n(O)c(=O)c1`, the Potency entry is “inactive”.

For the compound `CCCCN(CCCC)C(=O)N(CCCC)CCCC`, the Potency result is “inactive”.

On to `N#CC1(c2ccc(F)cc2)CCC(=O)CC1`, for which the Potency entry was “inactive”.

With `COc1cc(-c2ccc(N=C=O)c(OC)c2)ccc1N=C=O`, the Potency entry was “inactive”.

For the compound `NNC(=O)c1cccc(C(=O)NN)c1`, the Potency result was “inactive”.

In the case of `Oc1ccc2cc(SSc3ccc4cc(O)ccc4c3)ccc2c1`, the Potency entry is “inactive”.

For `CCCCC(CC)CN=C(N)NC(N)=NCCCCCCN=C(N)NC(N)=NCC(CC)CCCC` (stereo not given), the Potency result was “inactive”.

Consider `CCC(N)(CO)CO`, for which the Potency entry is “inactive”.

Turning to `CCC1OCC(COc2ccc(Oc3ccccc3)cc2)O1` (stereo not given), the Potency result was “inactive”.

Regarding `O=C1C=CC(=O)N1c1ccc(Cc2ccc(N3C(=O)C=CC3=O)cc2)cc1`, the Potency entry is “inactive”.

Consider `COc1c(C)c2c(c(O)c1C/C=C(\C)CCC(=O)O)C(=O)OC2`, for which the Potency entry is “inactive”.
